A selection: hits, their analogues and other compounds. The true share with any hit is near 0.26%.
CXXC DNA block – qHTS Fluorescence Polarization Assay for Inhibitors of MLL CXXC domain - DNA interaction; MLL-CXXC / FITC-HOXA9 DNA fluorescence polarization; Potency, µM (highest dose often 115 µM), for the others: at the highest dose activity change, negative = inhibition, most hits filed as inhibitors; Histone-lysine N-methyltransferase 2A (Homo sapiens), Q03164; 290,000 tested, 0.037% active; AID 2662, 2010; active = well fitted inhibition curve with a large enough effect in the polarisation, with a control signal flat, not every such curve was filed as active; inconclusive = small, poorly fitted or top-dose-only effect, or effect the other way, or a change in a side signal; inactive = no such curve, though single readings can be large or run the other way; the % refers to the polarisation; note: potency is the fitted concentration of half-maximal effect
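Purified MLL-CXXC (added from a 7 uM solution) was preincubated 5 min at ambient with pinned compounds in 50 mM Tris-HCl pH 7.5, 50 mM NaCl, 1 mM DTT, 0.05% BSA. Fluorescein-labeled HOX-A9 DNA (50 nM solution) followed, 30 min, then polarization read.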
Lamin A splicing – qHTS Assay for Modulators of Lamin A Splicing. HeLa LMNA splicing GFP/RFP minigene ratio, 48 h. Potency, µM (series often up to 46.1 µM), without a hit: top-dose ratio change, negative = inhibition, most hits filed as inhibitors. 200,000 tested, 0.01% active. AID 1487, 2009; active = well fitted inhibition curve with a large enough effect in the signal ratio, with a control signal flat, not every such curve was filed as active; inconclusive = small, poorly fitted or top-dose-only effect, or effect the other way, or a change in a side signal; the % refers to the signal ratio; note: potency is the fitted concentration of half-maximal effect; % is set by controls: 0 for no effect and ±100 for the full control effect
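S3 HeLa stable clones carrying a lamin A-EGFP splicing minigene plus DsRed2 were seeded at 600 cells/well in Opti-MEM with 2% FBS, pin-dosed and incubated 48 h at 37°C. Acumen cytometry (488 nm) gave the GFP/RFP total-intensity ratio.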
Menin MLL FP TR – qHTS Assay for Inhibitors Targeting the Menin-MLL Interaction in MLL Related Leukemias: Competition With Texas Red Labeled MLL-derived Mutant Peptide. Menin + Texas Red MLL mutant peptide, fluorescence polarization. Potency, µM (highest dose often 61.6 µM), inactives show at the highest dose FP activity change, negative = inhibition, most hits filed as inhibitors. 270,000 tested, 0.23% active. AID 1768, 2009; active = well fitted inhibition curve with a large enough effect in the polarisation, with a control signal flat, not every such curve was filed as active; inconclusive = small, poorly fitted or top-dose-only effect, or effect the other way, or a change in a side signal; inactive = no such curve, though single readings can be large or run the other way; the % refers to the polarisation; note: potency is the fitted concentration of half-maximal effect; % of control where 0% means no effect
Epigenetic reg – Quantitative High-Throughput Screen for Regulators of Epigenetic Control. murine LDR cells, GFP reporter derepression, 30 h. Potency, µM (highest dose often 53.9 µM), for inactives: top-dose GFP activation, hits mostly activators. 280,000 tested, 0.2% active. AID 1865, 2009; active = well fitted activation curve with a large enough effect; inconclusive = small, poorly fitted or top-dose-only effect; note: potency is the fitted concentration of half-maximal effect; % of control where 0% means no effect; nearly all actives have a fitted effect of over 60% in size
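Murine LDR cells bearing a silenced CMV-driven GFP reporter were exposed to compound for 30 h at 37 C. After PBS washes, GFP-positive cells (20-120 um objects) counted by laser-scanning microplate cytometry.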
Menin-MLL FL inh – qHTS Assay for Inhibitors Targeting the Menin-MLL Interaction in MLL Related Leukemias: Competition With Fluorescein Labeled MLL-derived Peptide; Fluorescence polarization, fluorescein-MLL peptide displacement from menin; FP activity change, % at 61.4 µM; 290,000 tested, under 10 active; active = well fitted curve in the direction sought with a large enough effect in the polarisation, not every such curve was filed as active; inconclusive = small, poorly fitted or top-dose-only effect, or effect the other way, or a change in a side signal; inactive = no such curve, though single readings can be large or run the other way; the % refers to the polarisation; note: % of control where 0% means no effect
Numbers without * were called inactive; ? = inconclusive; nt = not tested or not shown; [ ] = remark or other dose.

SMILES	CXXC DNA block	Lamin A splicing	Menin MLL FP TR	Epigenetic reg	Menin-MLL FL inh
CC1CCCCN1CCCNC(=O)c1ccc(Cc2nc3ccccc3[nH]2)cc1 (stereo not drawn)	nt	nt	nt	-1%	nt
CN1CCc2c(sc(NC(=O)c3ccc(S(=O)(=O)N4CCc5ccccc54)cc3)c2C(N)=O)C1	82%	nt	nt	?	?
CC(=O)N[C@@H]1C(O[C@H]2O[C@H](C(=O)O)C(O)[C@H](O)[C@H]2O)[C@H](O)[C@@H](CO)O[C@H]1O[C@@H]1C(C(=O)O)O[C@@H](O[C@H]2[C@H](O)[C@@H](CO)OC(O)[C@@H]2NC(C)=O)[C@H](O)[C@H]1O (stereo partly drawn)	1%	nt	-5%	nt	-5
C/C(=N\NC(=O)c1ccc(O)cc1)c1ccc2c(c1)Nc1ccccc1S2	13%	?	?	0%	9
O=C(NCCc1c[nH]c2ccccc12)c1ccccc1O	nt	nt	?	nt	2
CCOc1ccc(NC(=O)Cn2cc(C(=O)c3ccc(OCC)cc3)c(=O)c3cc4c(cc32)OCCO4)cc1	nt	nt	nt	20µM*	nt
COc1ccc(C(=O)Oc2c(CN3CCOCC3)cc(Cl)c3cccnc23)cc1	16%	?	6%	7.1µM*	-2
CC(=O)OCCCN1C(=O)c2cccc3cc(Br)cc(c23)C1=O	-6%	nt	-22%	nt	-1
O=C1/C(=C/c2ccncc2)SC(=S)N1Cc1ccccc1	-7%	nt	nt	16µM*	5
Cc1cccc(NC(=O)c2ccc(NCCc3ccccc3)c([N+](=O)[O-])c2)c1	22%	-12%	14%	18µM*	8
Cc1cc(N/N=C/c2ccc([N+](=O)[O-])o2)nc2ccccc12	22%	nt	?	6.3µM*	?
COc1ccc2c(c1)OC(C)(C)C(c1ccccc1)C2c1ccc(OCCN2CCCC2)cc1 (stereo not drawn)	13%	nt	1%	nt	2
C[n+]1ccccc1/C=C/c1ccc([N+](=O)[O-])cc1	5%	nt	-21%	nt	-4
Cc1ccc(-c2nc3ccccc3s2)cc1NC(=S)NC(=O)c1cccc2ccccc12	5%	?	11µM*	-1%	nt
Cc1noc(C)c1-c1ccc2ncnc(NCc3cc(F)cc(F)c3)c2c1	nt	nt	?	nt	-2
CCOC(=O)N1CCN(Cc2ccc(O)c3ncccc23)CC1	63%	?	-14%	4µM*	-1
Cc1ccnc(N/C=C(\C#N)c2nc(-c3cccc(Br)c3)cs2)c1	?	-5%	-2%	16µM*	?
COc1ccc(CNC(=O)CSc2ncc3c(n2)-c2ccc(Cl)cc2N(Cc2ccccc2)S3(=O)=O)cc1	nt	nt	nt	16µM*	nt
CCCN1C(=O)/C(=C/C=C2\N(CC)c3ccccc3C2(C)C)SC1=S	?	11%	?	3.2µM*	?
CSc1nsc(/C=C/Nc2ccc(C)c(C)c2)c1C#N	?	?	?	3.5µM*	?
CC(=O)Nc1sc2c(c1-c1nc3ccccc3s1)CCN(C(C)C)C2	138%	nt	-9%	4µM*	?
CC1=NN(c2ccc(C(=O)O)cc2)C(=O)/C1=C/c1ccc(-c2ccccc2F)o1	?	nt	?	nt	-14
C=CC1=C(C)C2=NC1=CC1=NC(=CC3=NC(=CC4=NC(=C2)C(C)=C4CCC(=O)O)C(CCC(=O)O)=C3C)C(C=C)=C1C.[Zn]	nt	nt	?	-3%	?
O=C(Nc1ccc(F)cc1)C1CCCN(S(=O)(=O)c2cccc3nonc23)C1 (stereo not drawn)	6%	nt	-1%	nt	10
Nc1nc(SCc2ccc(Cl)cc2Cl)nc2nc3c(cc12)CCCC3	23%	?	-5%	18µM*	26
SMILES	CXXC DNA block	Lamin A splicing	Menin MLL FP TR	Epigenetic reg	Menin-MLL FL inh
N[C@H](C(=O)O)C1C(C(=O)O)C1C(=O)O (stereo partly drawn)	nt	nt	nt	0%	nt
COCCN1C(=O)/C(=C/c2ccc(N3CCCC3)cc2)SC1=S	?	nt	?	3.5µM*	?
CC1=CC(=O)C2=C(C)CC[C@H]3[C@H](C)C(=O)O[C@@H]3C12 (stereo partly drawn)	nt	nt	8%	nt	-3
CC1(C)Cc2c(c(-c3ccccc3)[nH]c(=O)c2C#N)CS1	-2%	0%	-28%	-1%	2
CCC(C)n1c(NC(=O)c2ccccc2)c(C#N)c2nc3ccccc3nc21 (stereo not drawn)	-9%	?	26%	20µM*	?
COc1ccc(-[n+]2c(C)cc(/C=C3\Sc4ccccc4N3C)cc2C)cc1	?	nt	?	3.2µM*	?
O=c1c(O)cc(C2Oc3cc(O)cc(O)c3CC2O)cc2c(C3Oc4cc(O)cc(O)c4CC3O)cc(O)c(O)c12 (stereo not drawn)	nt	-18%	?	-1%	?
O=C1C(=Cc2cccn2-c2ccccc2)C(=O)c2ccccc21	2%	-2%	-1%	11µM*	?
O=C(NN1C(=O)c2ccccc2NC1c1ccc([N+](=O)[O-])o1)c1ccccc1 (stereo not drawn)	-2%	nt	-1%	-1%	-1
COc1cccc(-c2cc(C(=O)Nc3nc4ccccc4s3)c3ccccc3n2)c1	1%	?	28µM*	-2%	4
CSc1nsc(/C=C/Nc2ccc(C)cc2)c1C#N	?	?	5%	-1%	?
O=C(NCCCCN1CCCC1)c1ccc(-n2c(=O)c(=O)[nH]c3ccccc32)cc1	nt	nt	nt	-5%	nt
CCN1/C(=C/c2cc[n+](CCCS(=O)(=O)[O-])c3ccccc23)Sc2ccccc21	?	?	?	13µM*	?
CCCSc1ncc(Cl)c(C(=O)Nc2sc3c(c2C(=O)NCC)CCCC3)n1	nt	nt	nt	4.5µM*	nt
CCCCC(=O)Nc1sc2c(c1C(=O)OCC)CCC(C=O)=C2Cl	40%	?	-5%	11µM*	?
COc1ccc(OC)c(C2=Nn3c(nnc3-c3ccccc3C)SC2)c1	nt	nt	-26%	nt	?
COc1c(O)cc2oc3cc(O)c(CC=C(C)C)c(O)c3c(=O)c2c1CC=C(C)C	nt	?	?	10%	?
O=[N+]([O-])c1ccc(C2=NN(c3ccccc3)C(c3ccco3)C2)cc1 (stereo not drawn)	27%	nt	nt	2µM*	?
CCCCOc1ccc(C2OC34CCCCC3C(C#N)(C#N)C2(C#N)C(=N)O4)cc1 (stereo not drawn)	9%	7%	nt	0%	?
COc1ccc(C(OCCN2CCC[C@H](C(=O)O)C2)(c2ccc(OC)cc2)c2ccc(OC)cc2)cc1	nt	nt	-7%	nt	1
CC1=Nc2ccccc2/C1=C\c1nc(-c2ccc(C(F)(F)F)cc2)oc1O	-19%	?	?	13µM*	?
COc1ccc(C2=Nn3c(nnc3-c3cc(OC)ccc3OC)SC2)c(OC)c1	nt	nt	-19%	nt	-3
CCC1=C[C@@H]2CN(C1)Cc1c([nH]c3ccccc13)[C@@](C(=O)OC)(c1cc3c(cc1OC)N(C)[C@@H]1[C@@](O)(C(=O)OC)[C@H](OC(C)=O)[C@]4(CC)C=CCN5CC[C@]31[C@@H]54)C2	4%	nt	-7%	nt	-1
CN1/C(=C\C=C2/SC(=S)N(CC(=O)O)C2=O)C(C)(C)c2ccccc21	?	nt	?	1%	?
O=C(Nc1ccccc1-c1nc2ccccc2[nH]1)c1ccc(S(=O)(=O)N2CCCCC2)cc1	30%	-6%	10µM*	-2%	4
